Inconclusive results are not listed. The source made the active and inactive calls. Calls follow the shape of the dose curve; as a rule, active = well fitted curve in the direction sought with a large enough effect; inconclusive = small, poorly fitted or top-dose-only effect, or another doubt; inactive = no such curve, though single readings can be large; an effect the other way counts as inactive or inconclusive.
Assays:
[1] = Quantitative High-Throughput drug screen in 47 multiple myeloma cell lines against the NCATS MIPE library collection: KMM1_JCRB cell viability assay (AID 1918960); also: nearly all actives have a fitted effect of over 30% in size
Procedure, shortened: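 ATP readout (CellTiter-Glo), 48 h drug incubation, 37 °C/5% CO2, 500 cells per well; normalisation to DMSO (100%) and media-only (0%) controls.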

[2] = Quantitative High-Throughput drug screen in 47 multiple myeloma cell lines against the NCATS MIPE library collection: Karpas417_ECACC cell viability assay (AID 1918961); conditions: Karpas417 myeloma viability, CellTiter-Glo ATP luminescence, 48 h; viability (% of DMSO): at 45.8 µM (top of the series)
Procedure, shortened: (§1)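 Steps: seed 500 cells per well; pin-transfer MIPE 4.0 library; incubate 48 h at 37C, 5% CO2, humidified; add CellTiter-Glo, 5 min room temperature; read luminescence.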

[3] = Quantitative High-Throughput drug screen in 47 multiple myeloma cell lines against the NCATS MIPE library collection: KHM11_PLB cell viability assay (AID 1918962); also: nearly all actives have a fitted effect of over 35% in size
Procedure, shortened: (§2)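 Luminescent ATP measurement with CellTiter-Glo gives viability, scaled between DMSO-only wells (100%) and media-only wells (0%). Cells, 500 per well, faced library compounds for 48 hours at 37C.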

[4] = Quantitative High-Throughput drug screen in 47 multiple myeloma cell lines against the NCATS MIPE library collection: JIM3_ECACC cell viability assay (AID 1918963; also: nearly all actives have a fitted effect of over 35% in size)
Procedure, shortened: as §2

[5] = Quantitative High-Throughput drug screen in 47 multiple myeloma cell lines against the NCATS MIPE library collection: JIM1_ECACC cell viability assay (AID 1918964)
Procedure, shortened: (§3)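 Primary qHTS used for cherry-picking: cells at 500/well, library compounds for 48 h (37C, 5% CO2), luminescent ATP assay.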

[6] = Quantitative High-Throughput drug screen in 47 multiple myeloma cell lines against the NCATS MIPE library collection: INA6_PLB cell viability assay (AID 1918965; also: nearly all actives have a fitted effect of over 55% in size)
Procedure, shortened: as §1

[7] = Quantitative High-Throughput drug screen in 47 multiple myeloma cell lines against the NCATS MIPE library collection: JJN3_DSMZ cell viability assay (AID 1918966; also: nearly all actives have a fitted effect of over 50% in size)
Procedure, shortened: as §3

[8] = Quantitative High-Throughput drug screen in 47 multiple myeloma cell lines against the NCATS MIPE library collection: H1112_PLB cell viability assay (AID 1918967; also: nearly all actives have a fitted effect of over 30% in size)
Procedure, shortened: as §3

[9] = Quantitative High-Throughput drug screen in 47 multiple myeloma cell lines against the NCATS MIPE library collection: Karpas25_ECACC cell viability assay (AID 1918968; also: nearly all actives have a fitted effect of over 35% in size)
Procedure, shortened: as §3

[10] = Quantitative High-Throughput drug screen in 47 multiple myeloma cell lines against the NCATS MIPE library collection: KMS27_JCRB cell viability assay (AID 1918970); conditions: KMS27 myeloma cells, CellTiter-Glo ATP viability, 48 h; viability (% of DMSO): at 45.8 µM (top of the series); also: nearly all actives have a fitted effect of over 30% in size
Procedure, shortened: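 Each line is seeded at 500 cells per well and treated with library compounds for 48 hours under 37 °C, 5% CO2. CellTiter-Glo is then added for 5 min at room temperature before median relative luminescence is recorded.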

[11] = Quantitative High-Throughput drug screen in 47 multiple myeloma cell lines against the NCATS MIPE library collection: KMS12BM_JCRB cell viability assay (AID 1918971); also: nearly all actives have a fitted effect of over 35% in size
Procedure, shortened: (§4)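 Approved and investigational drugs from MIPE 4.0 were added by pin tool to 500 cells per well. After 48 hours at 37C, ATP-based CellTiter-Glo luminescence indicated remaining viability.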

[12] = Quantitative High-Throughput drug screen in 47 multiple myeloma cell lines against the NCATS MIPE library collection: KMS20_JCRB cell viability assay (AID 1918973); also: nearly all actives have a fitted effect of over 45% in size
Procedure, shortened: as §3

[13] = Quantitative High-Throughput drug screen in 47 multiple myeloma cell lines against the NCATS MIPE library collection: KMS21BM_JCRB cell viability assay (AID 1918974); conditions: ATP luminescence, 48 h; viability: at 45.8 µM (top of the series)
Procedure, shortened: as §3

[14] = Quantitative High-Throughput drug screen in 47 multiple myeloma cell lines against the NCATS MIPE library collection: KMS26_JCRB cell viability assay (AID 1918975); also: nearly all actives have a fitted effect of over 45% in size
Procedure, shortened: as §4

[15] = Quantitative High-Throughput drug screen in 47 multiple myeloma cell lines against the NCATS MIPE library collection: MMM1_PLB cell viability assay (AID 1918976); also: nearly all actives have a fitted effect of over 35% in size
Procedure, shortened: (§5)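 Inhibition of viability over 48 h was scored by ATP content (CellTiter-Glo) in 500-cell wells. Zero and full viability were defined by media-only and DMSO-only wells.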

[16] = Quantitative High-Throughput drug screen in 47 multiple myeloma cell lines against the NCATS MIPE library collection: MOLP8_DSMZ cell viability assay (AID 1918977); also: nearly all actives have a fitted effect of over 45% in size
Procedure, shortened: as §5

[17] = Quantitative High-Throughput drug screen in 47 multiple myeloma cell lines against the NCATS MIPE library collection: NCIH929_DSMZ cell viability assay (AID 1918978); also: nearly all actives have a fitted effect of over 35% in size
Procedure, shortened: as §5

[18] = Quantitative High-Throughput drug screen in 47 multiple myeloma cell lines against the NCATS MIPE library collection: OCIMY1_PLB cell viability assay (AID 1918979); also: nearly all actives have a fitted effect of over 35% in size
Procedure, shortened: as §5

[19] = Quantitative High-Throughput drug screen in 47 multiple myeloma cell lines against the NCATS MIPE library collection: KMS12PE_JCRB cell viability assay (AID 1918972); also: nearly all actives have a fitted effect of over 30% in size
Procedure, shortened: as §1

[20] = Quantitative High-Throughput drug screen in 47 multiple myeloma cell lines against the NCATS MIPE library collection: MM1S_ATCC cell viability assay (AID 1918980); also: nearly all actives have a fitted effect of over 45% in size
Procedure, shortened: as §5
Potency is read from the fitted curve at half-maximal effect.

Compound: CCC(C)SSc1ncc[nH]1 (stereo not given)
- Potency [1]: 3.32 µM (active)
- Potency [2]: 2.35 µM (active)
- Potency [3]: 13.2 µM (active)
- Potency [4]: 14.8 µM (active)
- Potency [5]: 5.9 µM (active)
- Potency [6]: 4.69 µM (active)
- Potency [7]: 4.69 µM (active)
- Potency [8]: 5.26 µM (active)
- Potency [9]: 4.18 µM (active)
- Potency [10]: 10.5 µM (active)
- Potency [11]: 13.2 µM (active)
- Potency [12]: 5.26 µM (active)
- Potency [13]: 8.33 µM (active)
- Potency [14]: 3.72 µM (active)
- Potency [15]: 7.43 µM (active)
- Potency [16]: 4.18 µM (active)
- Potency [17]: 3.72 µM (active)
- Potency [18]: 8.33 µM (active)

Compound: CNC(=O)c1cc(Oc2ccc(NC(=O)Nc3ccc(Cl)c(C(F)(F)F)c3)c(F)c2)ccn1
- Potency [1]: 2.96 µM (active)
- Potency [2]: 4.69 µM (active)
- Potency [3]: 0.059 µM (active)
- Potency [4]: 3.32 µM (active)
- Potency [5]: 13.2 µM (active)
- Potency [6]: 5.9 µM (active)
- Potency [7]: 29.6 µM (active)
- Potency [9]: 2.64 µM (active)
- Potency [11]: 18.7 µM (active)
- Potency [19]: 4.69 µM (active)
- Potency [13]: 2.96 µM (active)
- Potency [14]: 23.5 µM (active)
- Potency [15]: 8.33 µM (active)
- Potency [16]: 13.2 µM (active)
- Potency [18]: 23.5 µM (active)
- Potency [20]: 2.09 µM (active)

Compound: Cc1c(C(=O)Nc2ccc(N3C[C@@H](C)O[C@@H](C)C3)nc2)cccc1-c1ccc(OC(F)(F)F)cc1
- Potency [1]: 1.18 µM (active)
- Potency [2]: 1.66 µM (active)
- Potency [3]: 6.62 µM (active)
- Potency [4]: inactive
- Potency [7]: 14.8 µM (active)
- Potency [8]: 7.43 µM (active)
- Potency [9]: 4.18 µM (active)
- Potency [11]: 18.7 µM (active)
- Potency [15]: 11.8 µM (active)
- Potency [16]: 13.2 µM (active)
- Potency [20]: 14.8 µM (active)

Compound: Cc1ccccc1-n1c(Cn2nc(-c3cccc(O)c3)c3c(N)ncnc32)nc2cccc(C)c2c1=O
- Potency [1]: 0.935 µM (active)
- Potency [2]: 4.18 µM (active)
- Potency [3]: 18.7 µM (active)
- Potency [4]: 3.72 µM (active)
- Potency [5]: 1.18 µM (active)
- Potency [6]: 1.05 µM (active)
- Potency [8]: 2.64 µM (active)
- Potency [9]: 2.64 µM (active)
- Potency [10]: 0.469 µM (active)
- Potency [11]: 8.33 µM (active)
- Potency [19]: 0.935 µM (active)
- Potency [12]: 5.26 µM (active)
- Potency [15]: 18.7 µM (active)
- Potency [16]: 5.9 µM (active)
- Potency [17]: 14.8 µM (active)
- Potency [20]: 1.32 µM (active)

Compound: CCNC(=O)[C@H]1O[C@@H](n2cnc3c(N)nc(NCCc4ccc(CCC(=O)O)cc4)nc32)[C@H](O)[C@H]1O
- Potency [1]: inactive
- Potency [2]: 0.0296 µM (active)
- Potency [3]: 0.0469 µM (active)
- Potency [4]: inactive
- Potency [5]: inactive
- Potency [6]: 0.209 µM (active)
- Potency [7]: 0.059 µM (active)
- Potency [8]: inactive
- Potency [9]: 0.105 µM (active)
- Potency [11]: 3.32 µM (active)
- Potency [19]: 0.132 µM (active)
- Potency [17]: 0.332 µM (active)
- Potency [18]: inactive
- Potency [20]: 0.332 µM (active)

Compound: CN(C)CCOc1ccc(-c2nc(-c3ccc4c(c3)CCC4=NO)c(-c3ccncc3)[nH]2)cc1
- Potency [1]: 14.8 µM (active)
- Potency [2]: 9.35 µM (active)
- Potency [3]: 1.32 µM (active)
- Potency [4]: 23.5 µM (active)
- Potency [5]: 18.7 µM (active)
- Potency [7]: 16.6 µM (active)
- Potency [8]: 23.5 µM (active)
- Potency [10]: 6.62 µM (active)
- Potency [11]: 20.9 µM (active)
- Potency [19]: 10.5 µM (active)
- Potency [13]: 7.43 µM (active)
- Potency [14]: 18.7 µM (active)
- Potency [15]: 20.9 µM (active)
- Potency [16]: 14.8 µM (active)
- Potency [17]: 16.6 µM (active)
- Potency [18]: 20.9 µM (active)
- Potency [20]: 18.7 µM (active)

Compound: O=S(=O)(NCCNCC=Cc1ccc(Br)cc1)c1cccc2cnccc12
- Potency [1]: 14.8 µM (active)
- Potency [2]: 1.32 µM (active)
- Potency [3]: 9.35 µM (active)
- Potency [4]: 16.6 µM (active)
- Potency [5]: 4.18 µM (active)
- Potency [6]: 7.43 µM (active)
- Potency [7]: 16.6 µM (active)
- Potency [8]: 14.8 µM (active)
- Potency [9]: 9.35 µM (active)
- Potency [10]: 13.2 µM (active)
- Potency [11]: 16.6 µM (active)
- Potency [15]: 20.9 µM (active)
- Potency [17]: 14.8 µM (active)
- Potency [20]: 3.72 µM (active)

Compound: CN1CC(=O)N2C(Cc3c([nH]c4ccccc34)[C@H]2c2ccc3c(c2)OCO3)C1=O (stereo not given in full)
- Potency [1]: inactive
- Potency [2]: inactive
- Potency [3]: inactive
- Potency [4]: inactive
- Potency [8]: inactive
- Potency [10]: inactive
- Potency [11]: 1.32 µM (active)
- Potency [19]: inactive
- Potency [12]: inactive
- Potency [16]: inactive
- Potency [17]: inactive
- Potency [18]: inactive

Compound: Cc1[nH]c(C=C2C(=O)Nc3ccc(S(=O)(=O)N(C)c4cccc(Cl)c4)cc32)c(C)c1C(=O)N1CCN(C)CC1
- Potency [1]: 6.62 µM (active)
- Potency [2]: 3.72 µM (active)
- Potency [3]: 18.7 µM (active)
- Potency [4]: 20.9 µM (active)
- Potency [5]: 9.35 µM (active)
- Potency [6]: 11.8 µM (active)
- Potency [7]: 20.9 µM (active)
- Potency [8]: 20.9 µM (active)
- Potency [10]: 5.9 µM (active)
- Potency [11]: 26.4 µM (active)
- Potency [12]: 5.26 µM (active)
- Potency [14]: 23.5 µM (active)
- Potency [15]: 18.7 µM (active)
- Potency [17]: 11.8 µM (active)
- Potency [20]: 26.4 µM (active)

Compound: O=c1[nH]nc(OCCCc2ccc(Cl)cc2)c(NCc2cccnc2)c1Br
- Potency [1]: 18.7 µM (active)
- Potency [2]: 4.69 µM (active)
- Potency [3]: 2.96 µM (active)
- Potency [4]: 8.33 µM (active)
- Potency [5]: 8.33 µM (active)
- Potency [6]: 4.69 µM (active)
- Potency [7]: 20.9 µM (active)
- Potency [8]: 10.5 µM (active)
- Potency [9]: 6.62 µM (active)
- Potency [11]: 18.7 µM (active)
- Potency [12]: 1.05 µM (active)
- Potency [13]: 4.69 µM (active)
- Potency [14]: 14.8 µM (active)
- Potency [15]: 16.6 µM (active)
- Potency [17]: 7.43 µM (active)
- Potency [18]: 18.7 µM (active)
- Potency [20]: 8.33 µM (active)

— PubChem BioAssay (NCATS)
